Results taken from PubChem BioAssay (EPA / NIEHS).
Active and inactive are the calls of the source. Rule for the calls: active = hit-call score of the fitted dose curve at least 0.9, where 1 is the maximum; inactive = score below 0.9.

Experiments:
[1] = biological target: CCAAT/enhancer-binding protein beta (Homo sapiens) (UniProt P17676); test: ATG_C_EBP_CIS: Attagene CIS-FACTORIAL HepG2 Assay for human CCAAT/Enhancer Binding Protein (C/EBP) beta (AID 2282927); details: HepG2 Attagene cis-factorial transcription factor reporter; actives raise or lower the signal
CCAAT/enhancer-binding protein beta (Homo sapiens), sequence (P17676 whole entry, looked up): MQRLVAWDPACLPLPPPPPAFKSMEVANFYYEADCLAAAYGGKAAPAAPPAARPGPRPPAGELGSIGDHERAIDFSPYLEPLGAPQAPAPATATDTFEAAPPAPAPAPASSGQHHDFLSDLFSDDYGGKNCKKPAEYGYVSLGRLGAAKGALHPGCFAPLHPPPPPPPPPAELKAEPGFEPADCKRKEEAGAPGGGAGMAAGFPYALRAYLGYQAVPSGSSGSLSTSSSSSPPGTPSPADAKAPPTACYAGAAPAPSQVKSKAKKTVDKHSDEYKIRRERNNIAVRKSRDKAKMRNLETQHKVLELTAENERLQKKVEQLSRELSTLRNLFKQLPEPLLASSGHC
Summary of the method: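 Following a 24 h incubation with test chemical, transfected HepG2 cells yielded RNA whose reporter transcripts were quantified by RT-PCR and fluorescent capillary electrophoresis, with DMSO serving as baseline for bidirectional fitting.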

[2] = ATG_CMV_CIS: Attagene CIS-FACTORIAL HepG2 Assay for human CMV (Internal Marker) (AID 2282928); details: HepG2 CMV promoter reporter, transcription factor profiling; actives raise or lower the signal;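 note: endpoint acts as a background internal control marker rather than a target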
Summary of the method: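 HepG2 cells transiently transfected with multiple cis-regulated reporter units; 24 h compound exposure. Reporter mRNA quantified by RT-PCR, 6-FAM primer-extension labeling, HpaI digestion and capillary electrophoresis; bidirectional fitting against DMSO baseline.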

[3] = ATG_DR4_LXR_CIS: Attagene CIS-FACTORIAL HepG2 Assay for human Liver X Receptor (LXR), DR4 submotif (AID 2282929); details: HepG2 Attagene DR4 cis-reporter, mRNA transcription; actives raise or lower the signal
Summary of the method: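 Cells were transfected with multiple reporter transcription units, exposed to chemicals for 24 hours, then lysed for RNA. Reporter mRNA induction was measured by RT-PCR with capillary electrophoresis detection and fitted in both directions relative to DMSO.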

[4] = biological target: Aryl hydrocarbon receptor (Homo sapiens) (UniProt P35869); test: ATG_Ahr_CIS: Attagene CIS-FACTORIAL HepG2 Assay for human Aryl Hydrocarbon Receptor (Ahr) (AID 2282930); details: HepG2 AhR cis-factorial reporter transcription; actives raise or lower the signal
Aryl hydrocarbon receptor (Homo sapiens), sequence (P35869 whole entry, looked up): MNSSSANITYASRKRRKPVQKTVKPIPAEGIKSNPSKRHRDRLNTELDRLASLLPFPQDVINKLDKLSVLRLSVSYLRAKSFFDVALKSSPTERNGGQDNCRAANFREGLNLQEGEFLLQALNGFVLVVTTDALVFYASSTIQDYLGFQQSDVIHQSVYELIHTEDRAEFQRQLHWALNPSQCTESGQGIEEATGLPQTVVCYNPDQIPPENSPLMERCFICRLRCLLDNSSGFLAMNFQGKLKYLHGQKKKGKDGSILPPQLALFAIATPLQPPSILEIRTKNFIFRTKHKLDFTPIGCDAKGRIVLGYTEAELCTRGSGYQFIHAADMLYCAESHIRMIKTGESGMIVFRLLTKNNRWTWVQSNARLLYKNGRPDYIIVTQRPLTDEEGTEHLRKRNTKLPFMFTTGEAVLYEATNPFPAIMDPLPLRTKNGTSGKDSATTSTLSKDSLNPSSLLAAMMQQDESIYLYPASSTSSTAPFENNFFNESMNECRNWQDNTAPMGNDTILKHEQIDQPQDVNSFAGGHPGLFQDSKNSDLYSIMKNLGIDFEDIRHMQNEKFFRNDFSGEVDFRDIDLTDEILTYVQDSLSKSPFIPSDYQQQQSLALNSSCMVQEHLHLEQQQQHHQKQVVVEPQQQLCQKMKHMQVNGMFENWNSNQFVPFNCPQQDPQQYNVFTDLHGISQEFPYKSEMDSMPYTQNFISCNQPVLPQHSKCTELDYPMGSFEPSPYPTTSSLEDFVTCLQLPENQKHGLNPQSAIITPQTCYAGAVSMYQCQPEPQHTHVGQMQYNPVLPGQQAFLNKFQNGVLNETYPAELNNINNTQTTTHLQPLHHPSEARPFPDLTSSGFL
Summary of the method: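 Values derive from bidirectional fitting against DMSO negative control. Underlying signal: cis-element reporter mRNA in transiently transfected HepG2, harvested 24 h post-dose and measured by RT-PCR plus capillary electrophoresis.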

[5] = ATG_AP_1_CIS: Attagene CIS-FACTORIAL HepG2 Assay for human Activator Protein 1 (AP-1) (AID 2282931); details: HepG2 Attagene cis-factorial AP-1 reporter mRNA; actives raise or lower the signal
Summary of the method: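 Endogenous transcription-factor activity in human HepG2 liver cells is read through a cis-promoter reporter transcript, sampled 24 h after dosing. Detection uses RT-PCR with capillary electrophoresis; values come from bidirectional fitting relative to DMSO.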

[6] = ATG_AP_2_CIS: Attagene CIS-FACTORIAL HepG2 Assay for human Activator Protein 2 (AP-2) (AID 2282932); details: HepG2 AP-2 cis-reporter, Attagene transcription factor profiling; actives raise or lower the signal
Summary of the method: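 HepG2 cells were transiently transfected with multiple cis-promoter reporter transcription units and dosed for 24 h. Reporter mRNA was measured by RT-PCR with capillary electrophoresis fluorescence; bidirectional fits relative to DMSO baseline.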

[7] = ATG_BRE_CIS: Attagene CIS-FACTORIAL HepG2 Assay for human Bone Morphogenetic Protein (BMP) Response Element (BRE) (AID 2282933); details: HepG2 BMP response element reporter, Attagene transcription factor profiling; actives raise or lower the signal
Summary of the method: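 HepG2 cells transiently transfected with CIS reporter units (endogenous TF activity, BMP response element), dosed 24 h. Reporter mRNA quantified by RT-PCR, fluorescent labelling and capillary electrophoresis; bidirectional fit vs DMSO baseline.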

[8] = biological target: Transcription factor E2F1 (Homo sapiens) (UniProt Q01094); test: ATG_E2F_CIS: Attagene CIS-FACTORIAL HepG2 Assay for human E2F Transcription Factor 1 (AID 2282935); details: HepG2 Attagene cis-reporter, E2F reporter RNA transcripts; actives raise or lower the signal
Transcription factor E2F1 (Homo sapiens), sequence (Q01094 whole entry, looked up): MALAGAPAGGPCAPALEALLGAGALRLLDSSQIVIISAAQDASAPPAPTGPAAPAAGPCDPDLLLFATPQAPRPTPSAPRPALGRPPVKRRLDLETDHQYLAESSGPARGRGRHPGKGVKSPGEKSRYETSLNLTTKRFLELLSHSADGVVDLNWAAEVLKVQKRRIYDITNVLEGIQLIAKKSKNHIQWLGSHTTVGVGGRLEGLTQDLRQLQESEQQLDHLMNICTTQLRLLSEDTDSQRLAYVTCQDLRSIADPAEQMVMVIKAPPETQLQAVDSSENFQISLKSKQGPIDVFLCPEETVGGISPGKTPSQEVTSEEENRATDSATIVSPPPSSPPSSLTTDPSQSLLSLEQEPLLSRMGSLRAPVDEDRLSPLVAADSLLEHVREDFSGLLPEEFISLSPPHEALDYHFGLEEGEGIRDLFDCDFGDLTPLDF
Summary of the method: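 HepG2 cells transiently transfected with multiplexed cis-element reporter units, dosed for 24 h. Reporter mRNA measured by RT-PCR, 6-FAM primer-extension labeling, HpaI digestion and capillary electrophoresis; bidirectional fit versus DMSO baseline.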

[9] = ATG_E_Box_CIS: Attagene CIS-FACTORIAL HepG2 Assay for human Enhancer Box (E-box) (AID 2282936); details: HepG2 E-box cis-reporter transcription, actives raise or lower the signal
Summary of the method: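 HepG2 cells transiently transfected with multiplexed cis-element reporter units sensing endogenous transcription factor activity; 24 h compound exposure. Reporter mRNA measured by RT-PCR, 6-FAM primer extension, HpaI digestion and capillary electrophoresis; bidirectional fit versus DMSO.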

[10] = ATG_M_61_CIS: Attagene CIS-FACTORIAL HepG2 Assay for M61 Transcription Factor (Internal Marker) (AID 2282937); details: HepG2 Attagene CIS-FACTORIAL M61 internal marker reporter; actives raise or lower the signal
Summary of the method: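 Cells were transfected with reporter units under cis-regulatory promoters, treated with chemicals for 24 h, then lysed for RNA. Reporter transcripts were quantified by RT-PCR and capillary electrophoresis, and activity was fitted bidirectionally against DMSO.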

[11] = ATG_EGR_CIS: Attagene CIS-FACTORIAL HepG2 Assay for human Early Growth Response 1 (EGR1) (AID 2282938); details: HepG2 Attagene CIS-FACTORIAL EGR reporter mRNA; actives raise or lower the signal
Summary of the method: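 Endogenous TF activity in HepG2 liver cells was gauged through cis-promoter reporter constructs transiently transfected. After 24 h dosing, reporter mRNA was quantified by RT-PCR and capillary electrophoresis, and curves fitted in both directions versus DMSO.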

[12] = ATG_M_19_CIS: Attagene CIS-FACTORIAL HepG2 Assay for M19 Transcription Factor (Internal Marker) (AID 2282939); details: HepG2 Attagene CIS-FACTORIAL M19 internal marker reporter; actives raise or lower the signal
Summary of the method: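 HepG2 cells transiently transfected with cis-regulated multiplexed reporter units, dosed 24 h. Reporter mRNA quantified by RT-PCR and capillary electrophoresis; internal background marker fitted bidirectionally versus DMSO.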

[13] = ATG_ERE_CIS: Attagene CIS-FACTORIAL HepG2 Assay for Estrogen Response Element (ERE) (AID 2282940); details: HepG2 ERE cis-reporter, Attagene RNA transcript; actives raise or lower the signal
Summary of the method: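 HepG2 cells transiently transfected with multiplexed cis-element reporter units, measuring endogenous transcription factor activity; ERE reporter mRNA quantified after 24 h exposure by RT-PCR, fluorescent labelling, HpaI digestion and capillary electrophoresis. Bidirectional change versus DMSO.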

[14] = ATG_Ets_CIS: Attagene CIS-FACTORIAL HepG2 Assay for human Erythroblast Transformation Specific (ETS) (AID 2282941); details: HepG2 ETS cis-reporter transcription, actives raise or lower the signal
Summary of the method: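 HepG2 cells transiently transfected with cis-promoter reporter transcription units were dosed for 24 h; reporter mRNA was measured by RT-PCR, 6-FAM primer extension, HpaI digestion and capillary electrophoresis, with bidirectional fitting against DMSO baseline.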

[15] = biological target: Hepatocyte nuclear factor 3-beta (Homo sapiens) (UniProt Q9Y261); test: ATG_FoxA2_CIS: Attagene CIS-FACTORIAL HepG2 Assay for human Forkhead box A2 (FOXA2) (AID 2282942); details: HepG2 cis-reporter transcription factor activity, 24 h; actives raise or lower the signal
Hepatocyte nuclear factor 3-beta (Homo sapiens), sequence (Q9Y261 whole entry, looked up): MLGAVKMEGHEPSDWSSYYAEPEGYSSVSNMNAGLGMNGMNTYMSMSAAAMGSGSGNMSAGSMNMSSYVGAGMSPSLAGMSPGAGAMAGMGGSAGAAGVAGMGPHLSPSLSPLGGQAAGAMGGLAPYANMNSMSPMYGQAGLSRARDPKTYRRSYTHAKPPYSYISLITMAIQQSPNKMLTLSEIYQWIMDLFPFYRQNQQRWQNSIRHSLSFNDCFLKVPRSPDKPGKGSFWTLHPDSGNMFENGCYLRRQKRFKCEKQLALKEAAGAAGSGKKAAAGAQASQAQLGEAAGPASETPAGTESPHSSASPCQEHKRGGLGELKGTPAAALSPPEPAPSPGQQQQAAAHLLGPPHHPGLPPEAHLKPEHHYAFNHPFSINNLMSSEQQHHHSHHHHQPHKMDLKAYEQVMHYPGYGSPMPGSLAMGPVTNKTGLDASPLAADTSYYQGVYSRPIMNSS
Summary of the method: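 Endogenous transcription factor activity was read in HepG2 cells carrying transiently transfected cis-promoter reporter units. After 24 h dosing, reporter mRNA was quantified by RT-PCR and capillary electrophoresis, and values fitted bidirectionally versus DMSO.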

[16] = ATG_FoxO_CIS: Attagene CIS-FACTORIAL HepG2 Assay for human Forkhead box O (FoxO) (AID 2282943); details: HepG2 Attagene cis-reporter, FoxO element, mRNA; actives raise or lower the signal
Summary of the method: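 Values reflect reporter mRNA induction or loss in HepG2 cells 24 h post-dosing, fitted bidirectionally with DMSO as negative control and baseline. Detection used RT-PCR and fluorescence capillary electrophoresis.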

[17] = ATG_GATA_CIS: Attagene CIS-FACTORIAL HepG2 Assay for human GATA Binding Protein (AID 2282944); details: HepG2 GATA cis-element reporter, Attagene multiplex mRNA; actives raise or lower the signal
Summary of the method: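 HepG2 cells transiently transfected with multiplexed cis-element reporter units measure endogenous GATA activity; after 24 h compound exposure, reporter mRNA quantified by RT-PCR and capillary electrophoresis. Changes fitted in both directions vs DMSO.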

[18] = ATG_GLI_CIS: Attagene CIS-FACTORIAL HepG2 Assay for human Zinc Finger Protein GLI1 (AID 2282945); details: HepG2, Attagene cis-factorial reporter mRNA, GLI element; actives raise or lower the signal
Summary of the method: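 HepG2 cells transiently transfected with cis-promoter multiplexed reporter units report endogenous transcription factor activity. After 24 h chemical exposure, reporter mRNA was quantified by RT-PCR, 6-FAM labelling, HpaI digestion and capillary electrophoresis, with bidirectional fitting against DMSO.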

[19] = biological target: Retinoic acid receptor alpha (Homo sapiens) (UniProt P10276); test: ATG_DR5_RAR_CIS: Attagene CIS-FACTORIAL HepG2 Assay for human Retinoic Acid Receptor Alpha (RARE), DR5 submotif (AID 2282934); details: HepG2 Attagene cis-factorial RARE DR5 reporter, mRNA; actives raise or lower the signal;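 for AC50: reporter responds to endogenous RAR alpha beta and gamma in HepG2 not RARA alone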
Retinoic acid receptor alpha (Homo sapiens), sequence (P10276 whole entry, looked up): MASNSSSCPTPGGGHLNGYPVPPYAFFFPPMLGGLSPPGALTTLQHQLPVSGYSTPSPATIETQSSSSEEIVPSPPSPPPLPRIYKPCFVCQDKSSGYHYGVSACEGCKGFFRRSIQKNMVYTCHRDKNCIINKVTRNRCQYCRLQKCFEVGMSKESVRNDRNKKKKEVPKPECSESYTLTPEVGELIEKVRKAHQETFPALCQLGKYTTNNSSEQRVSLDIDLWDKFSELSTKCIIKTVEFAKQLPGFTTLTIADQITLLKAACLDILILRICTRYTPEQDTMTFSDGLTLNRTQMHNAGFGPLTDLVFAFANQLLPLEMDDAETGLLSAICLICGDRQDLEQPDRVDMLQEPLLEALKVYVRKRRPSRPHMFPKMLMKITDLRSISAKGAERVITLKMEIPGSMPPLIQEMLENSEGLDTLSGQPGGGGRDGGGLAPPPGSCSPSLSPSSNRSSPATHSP
Summary of the method: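 Endpoint fitted in both directions relative to DMSO as negative control. It reflects DR5 cis-element reporter mRNA induction in transiently transfected HepG2 cells, measured 24 h after dosing through RT-PCR and fluorescent capillary electrophoresis.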

O=C(CCl)CCl
outcome [1]: inactive
AC50 [2]: 54 µM (active)
AC50 [3]: 23.3 µM (active)
outcome [4]: inactive
outcome [5]: inactive
AC50 [6]: 33.4 µM (active)
outcome [7]: inactive
outcome [8]: inactive
AC50 [9]: 30.1 µM (active)
outcome [10]: inactive
AC50 [11]: 48.8 µM (active)
outcome [12]: inactive
outcome [13]: inactive
AC50 [14]: 39.1 µM (active)
outcome [15]: inactive
AC50 [16]: 46.3 µM (active)
outcome [17]: inactive
outcome [18]: inactive

Clc1nc(Cl)nc(Cl)n1
outcome [1]: inactive
outcome [2]: inactive
outcome [3]: inactive
AC50 [4]: 69 µM (active)
outcome [5]: inactive
outcome [6]: inactive
outcome [7]: inactive
outcome [8]: inactive
outcome [9]: inactive
outcome [11]: inactive
outcome [13]: inactive
outcome [14]: inactive
outcome [15]: inactive
outcome [16]: inactive
outcome [17]: inactive
outcome [18]: inactive

COP(=S)(OC)Oc1c(Cl)cc(C)cc1Cl
outcome [1]: inactive
outcome [2]: inactive
outcome [3]: inactive
outcome [4]: inactive
outcome [5]: inactive
outcome [7]: inactive
outcome [19]: inactive
outcome [8]: inactive
outcome [9]: inactive
outcome [10]: inactive
outcome [11]: inactive
outcome [12]: inactive
AC50 [13]: 9.77 µM (active)
outcome [14]: inactive
outcome [15]: inactive
outcome [16]: inactive
outcome [17]: inactive
outcome [18]: inactive

CC1(C)CCC(Cc2ccc(Cl)cc2)C1(O)Cn1cncn1 (stereo unspecified)
outcome [1]: inactive
outcome [2]: inactive
AC50 [3]: 56.7 µM (active)
AC50 [4]: 4.7 µM (active)
AC50 [5]: 33.4 µM (active)
AC50 [7]: 52.3 µM (active)
outcome [8]: inactive
outcome [9]: inactive
outcome [10]: inactive
outcome [11]: inactive
outcome [12]: inactive
AC50 [13]: 7.52 µM (active)
outcome [14]: inactive
outcome [15]: inactive
outcome [16]: inactive
outcome [17]: inactive
outcome [18]: inactive

ClC1=C(Cl)[C@]2(Cl)[C@H]3[C@H]([C@H]4C=C[C@H]3C4)[C@@]1(Cl)C2(Cl)Cl
outcome [1]: inactive
outcome [2]: inactive
AC50 [3]: 10.2 µM (active)
outcome [4]: inactive
outcome [5]: inactive
outcome [6]: inactive
outcome [7]: inactive
outcome [8]: inactive
outcome [9]: inactive
outcome [11]: inactive
outcome [12]: inactive
AC50 [13]: 9.92 µM (active)
outcome [14]: inactive
outcome [15]: inactive
outcome [16]: inactive
outcome [17]: inactive
outcome [18]: inactive

Oc1ccc(-c2ccccc2)cc1
outcome [1]: inactive
AC50 [2]: 44.9 µM (active)
outcome [3]: inactive
outcome [4]: inactive
outcome [5]: inactive
AC50 [6]: 26.8 µM (active)
outcome [7]: inactive
AC50 [19]: 154 µM (active)
outcome [8]: inactive
AC50 [9]: 169 µM (active)
outcome [10]: inactive
AC50 [11]: 68.5 µM (active)
outcome [14]: inactive
outcome [15]: inactive
outcome [16]: inactive
outcome [17]: inactive
outcome [18]: inactive

O=C(c1ccccc1)C(Cl)Cl
outcome [1]: inactive
AC50 [2]: 28.7 µM (active)
AC50 [3]: 8.03 µM (active)
outcome [4]: inactive
AC50 [5]: 53.4 µM (active)
outcome [6]: inactive
outcome [7]: inactive
outcome [19]: inactive
outcome [8]: inactive
AC50 [9]: 10.9 µM (active)
outcome [10]: inactive
AC50 [11]: 26.6 µM (active)
outcome [12]: inactive
outcome [13]: inactive
outcome [14]: inactive
outcome [15]: inactive
AC50 [16]: 26.4 µM (active)
outcome [17]: inactive
outcome [18]: inactive

C[C@@H](Oc1ccc(Cl)cc1Cl)C(=O)O
outcome [1]: inactive
outcome [2]: inactive
outcome [3]: inactive
outcome [4]: inactive
outcome [5]: inactive
outcome [6]: inactive
outcome [7]: inactive
outcome [19]: inactive
outcome [8]: inactive
outcome [9]: inactive
outcome [10]: inactive
outcome [11]: inactive
outcome [12]: inactive
outcome [13]: inactive
outcome [14]: inactive
outcome [15]: inactive
outcome [16]: inactive
outcome [17]: inactive
outcome [18]: inactive
